Giardia killer – Giardia lamblia killing; Giardia lamblia trophozoite viability; 340,000 compounds, 0.15% hits; activity change, % at 7.66 µM, hits read low; in the data active means activity change below about -80%; inconclusive means between about -30% and that limit;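 further: parasites exposed to compound for two days anaerobically before the ATP read; on the % scale 0 is the no-effect control and ±100 the full control effect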
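Giardia lamblia trophozoites (100 cells/well) were incubated with compounds for 48 h at 37 deg C under anaerobic conditions. Viability was read as ATP content by one-step luminescence after 15-30 min at room temperature.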
IL-1B inflam inh – blocks inflammasome-driven IL-1 beta release; 360,000 compounds, 4.7% hits; THP-1 LPS/ATP IL-1B secretion, AlphaLISA, 16 h; hits give low values; activity change, % at 57.5 µM; AID 743279; in the data active means activity change below about -50%; inconclusive means mostly about -30% to -49%; further: on the % scale 0 is the no-effect control and ±100 the full control effect
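THP-1 cells pretreated 1 hr with compounds (up to 57.5 uM final), then stimulated with LPS (250 ng/mL final) plus ATP (1.25 mM final); secreted IL-1B measured by AlphaLISA after 16 hr, decreased signal indicating inhibition.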
HT1080-NT tox – kills 2HG-producing HT-1080-NT fibrosarcoma cells; Potency, µM (top dose mostly 46.1 µM), without a hit: at the highest dose activity, negative = less viability, most hits filed as cytotoxic; AID 686970; 360,000 compounds, 1.6% hits; HT-1080-NT fibrosarcoma viability, CellTiter-Glo ATP luminescence, 48 h;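 further: NT is the 2HG producing partner of a matched IDH1 knockdown line; potency means the concentration at half of the fitted maximal effect; 0% = DMSO-treated cells and -100% = media-only wells without cells; nearly all actives have a fitted effect of over 55% in size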
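Luminescent CellTiter-Glo readout after 48 hours of compound exposure at 37 degrees C defined viability of HT-1080-NT cells. Activity was normalized to DMSO wells and cell-free media wells; concentration-response curves were fitted and assigned curve classes.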
HT1080 IDH1KD tx – toxicity to HT-1080 IDH1 knockdown cells (counter line) | HT-1080 IDH1 knockdown viability, ATP luminescence, 48 h | AID 686971 | Potency, µM (titrated, usually from 46.1 µM), for the others: top-dose activity, negative = toxicity, usual class: cytotoxic | 360,000 compounds, 2% hits;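 further: potency means the concentration at half of the fitted maximal effect; 0% = DMSO wells and -100% = cell-free medium wells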
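Knockdown cells (IDH1KD HT-1080) received compounds 2 h after plating at 750 cells/well and were kept 48 h at 37 °C in 5% FBS RPMI. A CellTiter-Glo luminescence read gave % activity for curve fitting.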
TGFb SMAD3 inh – blocks TGF-b signaling; Potency, µM (highest dose often 46.1 µM), inactives show top-dose activity, negative = inhibition, usual class: inhibitors; 410,000 compounds, 1.2% hits; HepG2 CAGA-GFP TGF-b/SMAD3 reporter, GFP fluorescence, 18 h; TGF-beta stimulated, 500 pg/mL final; further: potency means the concentration at half of the fitted maximal effect; on the % scale 0 is the no-effect control and ±100 the full control effect; nearly all actives have a fitted effect of over 65% in size
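HEPG2 CAGA-GFP, 1000 cells/well; 2 h settle, 37 C; cpd via pin tool; TGF-b 500 pg/mL final; 18 h, 37 C; GFP imaging ex488/em500-530; %Activity normalised to -TGF-b and +DMSO controls; CRC fit, curve class.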
HepG2 tox – HepG2 cytotoxicity, counter-screen for TGF-b inhibitors | HepG2 CAGA-GFP viability, ATP luminescence, 18 h | Potency, µM (titrated, usually from 46.1 µM), for the others: at the top dose activity change, negative = cytotoxicity, actives largely listed as cytotoxic | 410,000 compounds, 0.76% hits; further: potency means the concentration at half of the fitted maximal effect
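CellTiter-Glo luminescence gave cytotoxicity after 18 hours at 37 degrees C. The cells were HepG2 CAGA-GFP in 1% FBS DMEM, stimulated with 500 pg/mL TGF-beta after compound addition. %Activity was normalised to no-cell wells (complete cell-killing) and DMSO (no toxicity), and curves were fitted and classified.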
* = called active by the depositor; ? = inconclusive; / = no result shown; [ ] = dose if it differs, or a comment. The list is not random: actives were taken first. Their share in the collection is about 6.5%. Unless noted, the call rests on the fitted dose curve; in most records, active means well fitted curve in the direction sought with a large enough effect; inconclusive means small, poorly fitted or top-dose-only effect, or another doubt; inactive means no such curve, though single readings can be large; an effect the other way counts as inactive or inconclusive.

SMILES | Giardia killer | IL-1B inflam inh | HT1080-NT tox | HT1080 IDH1KD tx | TGFb SMAD3 inh | HepG2 tox
CCOC(=O)c1ccc(NC(=O)c2cc(C)nc3ccccc23)cc1 | -3 | -5 | 11% | 20% | 9% | 7%
COc1ccccc1Cn1c(=S)[nH]c2ccc(F)cc2c1=O | -8 | -73* | 0% | 4% | 0% | -6%
CCC(C)c1ccc(NC(=O)NCCN2CCCCC2)cc1 (stereo not given) | -10 | -52* | ? | ? | -3% | -19%
Cc1ccc(CNC(=O)COC(=O)C2CC2)cc1 | -19 | 1 | 6% | 7% | 6% | 16%
CCN(CC)c1cc(C)c2cc(NC(=O)/C=C/c3cc(OC)c(OC)c(OC)c3)ccc2n1 | / | / | / | / | 16µM* | 10µM*
O=C(Nc1ccc(Cl)c(Cl)c1)C1CC(=O)N(c2ccc(Br)cc2)C1 (stereo not given) | 4 | -60* | ? | -26%[9.24 µM] | ? | -99%
O=C(NCCCc1ccccc1)c1cccc(NC(=O)C2CC2)c1 | -6 | -30 | 8% | 9% | -17% | -25%
CCn1cc(C(=O)N2CCN(c3cccc(C(F)(F)F)c3)CC2)c2cc(OC)c(OC)cc2c1=O | / | / | / | / | ? | -27%
CC1(Cc2cc(Cl)ccc2C(F)(F)F)C(=O)Nc2cc(C(F)(F)F)ccc21 (stereo not given) | / | 20 | ? | 21µM* | ? | 18µM*
Oc1ccccc1C1CC(c2cccs2)=NC(c2cccc(Br)c2)N1 (stereo not given) | 6 | -10 | ? | ? | 20µM* | -61%
CCc1ccc(NC(=O)CSc2nnc(-c3ccccc3)n2CC)cc1 | / | / | / | / | 0% | 3%
O=C(N/N=C/c1cccs1)c1n[nH]c2c1CCC2 | 5 | 25 | 7.3µM* | 6.5µM* | -29% | 0%
CCNC(=S)N/N=C(\C)c1cccc(C(F)(F)F)c1 | 19 | -23 | 5% | -24% | 3% | 58%
COc1cc(OC)c2c(-c3cccc(-c4ccoc4)c3)cc(=O)oc2c1 | -14 | 69 | ? | ? | ? | -5%
Cc1ccc(NC(=S)Nc2cccc3cnccc23)cc1C | 10 | -78* | -1% | -6% | ? | -16%
COc1ccc(CNC(=O)C2CCN(S(=O)(=O)N3CCC4(CC3)OCCO4)CC2)c(OC)c1 | 4 | -17 | ? | 16µM* | -6% | 8%
CCOC(=O)C(NC(=O)c1cccc(Cl)c1)(OCc1ccc(F)cc1)C(F)(F)F (stereo not given) | -1 | -100* | ? | ? | -33% | -26%
Oc1cc(OCc2ccccc2)ccc1-c1[nH]ncc1-c1ccccc1 | -4 | -101* | 16µM* | 23µM* | ? | 20µM*
CC(C)C(=O)NC(c1ccco1)c1ccc2cccnc2c1O (stereo not given) | 6 | 121 | 4.1µM* | ? | -23% | -18%
CCOC(=O)c1ccc(NC2=CC(c3ccc(F)cc3)N(c3ccc(C(=O)OCC)cc3)C2=O)cc1 (stereo not given) | / | / | / | / | -3% | -8%
COC(=O)c1ccc(CSc2nnc3ccc4ccccc4n23)cc1 | / | / | / | / | 4% | 3%
O=C(c1ccco1)N1CCN(c2nc(C3CC3)nc3c2nnn3Cc2ccccc2Cl)CC1 | -6 | -77* | -22% | -28% | ? | -20%
Cc1ccc(C(=O)O/N=C(\N)c2ccccn2)cc1 | -26 | -23 | 15µM* | ? | -6% | -40%
COc1ccc(C2CC(=O)Oc3cc(OC)ccc32)cc1 (stereo not given) | -9 | 5 | -2% | 1% | -2% | 0%
COc1ccc(C(=O)/C=C/c2ccc(O)cc2)cc1 | -13 | -57* | -28% | 2% | -17% | -32%
SMILES | Giardia killer | IL-1B inflam inh | HT1080-NT tox | HT1080 IDH1KD tx | TGFb SMAD3 inh | HepG2 tox
O=C(c1ccc2c(=O)n(CCc3ccccc3)c(=O)[nH]c2c1)N1CCN(c2ccc(Cl)cc2)CC1 | / | / | / | / | 4.5µM* | -20%
CCOC(=O)c1cnc2ccc(C)cc2c1NCCN1CCOCC1 | 31 | ? | -4% | -4% | 1% | -17%
COc1ccc(OC)c(Nc2nc(NCc3ccco3)c3ccccc3n2)c1 | 3 | -97* | 21µM* | ? | ? | -53%
CC1(c2nnc(-c3cccc(Cl)c3)o2)CC(c2ccc(Cl)cc2)=NO1 (stereo not given) | 6 | 21 | 8% | 7% | 16µM* | -10%
CCOc1ccc(Cl)cc1-c1cc(C(=O)NCC2CCCCC2)[nH]n1 | / | ? | 0% | -18% | 7% | 1%
CCCCCCCCC(c1nc2ccccc2[nH]1)N1CCN=C1c1cc2ccccc2[nH]1 (stereo not given) | / | -66* | ? | ? | ? | -106%
O=C(CSc1nc(Cc2ccccc2)nc2ccccc12)c1ccc2c(c1)OCCO2 | -6 | -11 | ? | -24% | 3% | -4%
CCC(=O)N1CCc2cc(Br)cc(S(=O)(=O)N3CCCC(C(=O)NCc4ccc(F)cc4)C3)c21 (stereo not given) | / | / | / | / | ? | -30%
COc1ccccc1C(=O)NCC1(c2ccccc2)CCCC1 | -14 | -77* | 15% | -4% | ? | -19%
O=C(c1ccccc1)c1cncc(Br)c1 | -6 | 1 | 1% | -1% | -5% | -31%
COc1ccc(-c2nc(SC)n(C)c(=O)c2C#N)cc1OC | 2 | -76* | 1% | 1% | -15% | 4%
Cc1cc(Nc2cccc(Cl)c2)nc(NCc2ccccc2)n1 | -12 | -20 | ? | ? | 18µM* | -94%
COc1ccc(C(=O)N/N=C(\c2ccccc2)c2ccccn2)cc1 | -6 | -23 | ? | ? | ? | -7%
S=C1SCN(Cc2cccnc2)CN1Cc1cccnc1 | 2 | / | 7.3µM* | 6.5µM* | ? | -98%
CCOc1ccc(NC2=CC(=O)C(=O)c3ccccc32)cc1 | -18 | -55* | ? | ? | 4.5µM* | -103%
CCOc1ccc(NC(=O)c2cc3ccccc3cc2OC)cc1 | 1 | 5 | ? | 23µM* | -20% | 1%

From PubChem BioAssay
